# According to article PMC11006913:
# Residue numbers refer to the chain shown, from its start.
# Legend:
# Experiment in all cases: PBM; 200 nM protein, PBS
# Settings in all cases: dsDNA, one strand shown
# [1] = target: HOXA7 (Homo sapiens, UniProt P31268 116-202)
# [2] = target: HOXA7 (Homo sapiens, UniProt P31268 116-202, W177C)
# [3] = target: T1, PAX4 (Homo sapiens, UniProt O43316 9-242, R200K)
# T1 sequence: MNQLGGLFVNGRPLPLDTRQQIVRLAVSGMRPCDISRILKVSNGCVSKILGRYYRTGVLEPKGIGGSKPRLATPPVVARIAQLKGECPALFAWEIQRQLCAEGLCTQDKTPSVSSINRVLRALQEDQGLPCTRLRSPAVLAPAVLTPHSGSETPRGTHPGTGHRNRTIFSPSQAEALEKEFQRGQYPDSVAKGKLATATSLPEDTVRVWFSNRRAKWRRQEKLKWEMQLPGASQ
# [4] = target: T2, PAX4 (Homo sapiens, UniProt O43316 9-242, F177Y)
# T2 sequence: T1 sequence with F169Y, K192R
# [5] = target: T3, PAX4 (Homo sapiens, UniProt O43316 9-242, R227W)
# T3 sequence: T1 sequence with K192R, R219W
# [6] = target: ALX4 (Homo sapiens, UniProt Q9H161 200-286)
# Sequence of ALX4 (Homo sapiens, UniProt Q9H161 200-286) (Q9H161 200-286): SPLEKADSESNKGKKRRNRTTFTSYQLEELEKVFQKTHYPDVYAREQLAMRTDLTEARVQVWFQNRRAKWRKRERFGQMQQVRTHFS
# [7] = target: T4, PAX4 (Homo sapiens, UniProt O43316 9-242)
# T4 sequence: T1 sequence with K192R
# [8] = target: ALX4 (Homo sapiens, UniProt Q9H161 200-286, Q225E)
# Sequence of ALX4 (Homo sapiens, UniProt Q9H161 200-286, Q225E) (Q9H161 200-286 Q225E): as the sequence (Q9H161 200-286) above, with Q26E counted along it
# [9] = target: ALX1 (Homo sapiens, UniProt Q15699 118-204, L144V)
# Sequence of ALX1 (Homo sapiens, UniProt Q15699 118-204, L144V) (Q15699 118-204 L144V): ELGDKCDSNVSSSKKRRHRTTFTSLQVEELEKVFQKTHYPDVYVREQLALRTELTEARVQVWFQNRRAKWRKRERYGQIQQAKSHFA
# [10] = target: T5, PAX4 (Homo sapiens, UniProt O43316 9-242, R200Q)
# T5 sequence: T1 sequence with K192Q
# [11] = target: MSX2 (Homo sapiens, UniProt P35548 130-214, R199I)
# Sequence of MSX2 (Homo sapiens, UniProt P35548 130-214, R199I) (P35548 130-214 R199I): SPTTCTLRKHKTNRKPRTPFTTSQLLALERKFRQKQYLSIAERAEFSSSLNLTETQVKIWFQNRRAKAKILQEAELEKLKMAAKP
# [12] = target: MSX2 (Homo sapiens, UniProt P35548 130-214)
# Sequence of MSX2 (Homo sapiens, UniProt P35548 130-214) (P35548 130-214): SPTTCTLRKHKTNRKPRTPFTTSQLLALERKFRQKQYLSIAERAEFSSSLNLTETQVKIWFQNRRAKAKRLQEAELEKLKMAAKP
# [13] = target: MSX2 (Homo sapiens, UniProt P35548 130-214, F161Y)
# Sequence of MSX2 (Homo sapiens, UniProt P35548 130-214, F161Y) (P35548 130-214 F161Y): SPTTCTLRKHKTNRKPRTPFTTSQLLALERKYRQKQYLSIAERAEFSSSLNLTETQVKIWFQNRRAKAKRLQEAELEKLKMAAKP
# [14] = target: HOXB6 (Homo sapiens, UniProt P17509 132-218)
# Sequence of HOXB6 (P17509 132-218): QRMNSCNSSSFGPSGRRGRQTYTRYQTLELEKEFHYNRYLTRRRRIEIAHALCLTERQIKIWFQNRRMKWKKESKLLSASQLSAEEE
# [15] = target: ALX1 (Homo sapiens, UniProt Q15699 118-204, L144R)
# Sequence of ALX1 (Homo sapiens, UniProt Q15699 118-204, L144R) (Q15699 118-204 L144R): as the sequence (Q15699 118-204 L144V) above, with V27R counted along it
# [16] = target: ALX1 (Homo sapiens, UniProt Q15699 118-204)
# Sequence of ALX1 (Homo sapiens, UniProt Q15699 118-204) (Q15699 118-204): as the sequence (Q15699 118-204 L144V) above, with V27L counted along it
# [17] = target: HOXA4 (Homo sapiens, UniProt Q00056 201-287, W262R)
# Sequence of HOXA4 (Homo sapiens, UniProt Q00056 201-287, W262R) (Q00056 201-287 W262R): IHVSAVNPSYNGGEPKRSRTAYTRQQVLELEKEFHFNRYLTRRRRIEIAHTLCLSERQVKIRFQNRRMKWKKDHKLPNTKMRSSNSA
# [18] = target: HOXA4 (Homo sapiens, UniProt Q00056 201-287, R217L)
# Sequence of HOXA4 (Homo sapiens, UniProt Q00056 201-287, R217L) (Q00056 201-287 R217L): as the sequence (Q00056 201-287 W262R) above, with R17L, R62W counted along it
# [19] = target: HOXA4 (Homo sapiens, UniProt Q00056 201-287)
# Sequence of HOXA4 (Homo sapiens, UniProt Q00056 201-287) (Q00056 201-287): as the sequence (Q00056 201-287 W262R) above, with R62W counted along it
# [20] = target: HOXA4 (Homo sapiens, UniProt Q00056 201-287, W262F)
# Sequence of HOXA4 (Homo sapiens, UniProt Q00056 201-287, W262F) (Q00056 201-287 W262F): as the sequence (Q00056 201-287 W262R) above, with R62F counted along it
# Sequence of HOXA7 (Homo sapiens, UniProt P31268 116-202, W177C) (P31268 116-202 W177C): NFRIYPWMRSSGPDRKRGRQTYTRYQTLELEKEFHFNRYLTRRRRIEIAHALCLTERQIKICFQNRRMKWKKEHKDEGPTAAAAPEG
# Sequence of HOXA7 (Homo sapiens, UniProt P31268 116-202) (P31268 116-202): as the sequence (P31268 116-202 W177C) above, with C62W counted along it
sequence,measurement,setting,value
CTATAAAC,binding signal,[1],"9.84 upbm affinity estimate (log intensity, higher = more binding, comparable within an allelic series)"
same,binding signal,[2],"8.92 upbm affinity estimate (log intensity, higher = more binding, comparable within an allelic series)"
ATTAAATA,binding signal,[3],"11.7 upbm affinity estimate (log intensity, higher = more binding, comparable within an allelic series)"
same,binding signal,[4],"11.1 upbm affinity estimate (log intensity, higher = more binding, comparable within an allelic series)"
same,binding signal,[5],"11 upbm affinity estimate (log intensity, higher = more binding, comparable within an allelic series)"
ATAAATTA,binding signal,[6],"13.6 upbm affinity estimate (log intensity, higher = more binding, comparable within an allelic series)"
same,binding signal,[3],"11.7 upbm affinity estimate (log intensity, higher = more binding, comparable within an allelic series)"
same,binding signal,[7],"12.2 upbm affinity estimate (log intensity, higher = more binding, comparable within an allelic series)"
same,binding signal,[8],"12.6 upbm affinity estimate (log intensity, higher = more binding, comparable within an allelic series)"
same,binding signal,[9],"11.4 upbm affinity estimate (log intensity, higher = more binding, comparable within an allelic series)"
same,binding signal,[10],"11.8 upbm affinity estimate (log intensity, higher = more binding, comparable within an allelic series)"
same,binding signal,[4],"11 upbm affinity estimate (log intensity, higher = more binding, comparable within an allelic series)"
same,binding signal,[5],"11 upbm affinity estimate (log intensity, higher = more binding, comparable within an allelic series)"
AATAAAAC,binding signal,[8],"10.6 upbm affinity estimate (log intensity, higher = more binding, comparable within an allelic series)"
ATTAATAC,binding signal,[3],"11.8 upbm affinity estimate (log intensity, higher = more binding, comparable within an allelic series)"
same,binding signal,[7],"12.2 upbm affinity estimate (log intensity, higher = more binding, comparable within an allelic series)"
same,binding signal,[10],"11.8 upbm affinity estimate (log intensity, higher = more binding, comparable within an allelic series)"
same,binding signal,[4],"11.1 upbm affinity estimate (log intensity, higher = more binding, comparable within an allelic series)"
same,binding signal,[5],"11.1 upbm affinity estimate (log intensity, higher = more binding, comparable within an allelic series)"
CGTGAAGC,binding signal,[11],"9.57 upbm affinity estimate (log intensity, higher = more binding, comparable within an allelic series)"
same,binding signal,[12],"9.35 upbm affinity estimate (log intensity, higher = more binding, comparable within an allelic series)"
same,binding signal,[13],"9.38 upbm affinity estimate (log intensity, higher = more binding, comparable within an allelic series)"
same,binding signal,[14],"8.9 upbm affinity estimate (log intensity, higher = more binding, comparable within an allelic series)"
TCCCGGGA,binding signal,[6],"8.7 upbm affinity estimate (log intensity, higher = more binding, comparable within an allelic series)"
same,binding signal,[8],"8.23 upbm affinity estimate (log intensity, higher = more binding, comparable within an allelic series)"
ACCGGCAG,binding signal,[11],"9.63 upbm affinity estimate (log intensity, higher = more binding, comparable within an allelic series)"
same,binding signal,[12],"9.62 upbm affinity estimate (log intensity, higher = more binding, comparable within an allelic series)"
same,binding signal,[13],"9.59 upbm affinity estimate (log intensity, higher = more binding, comparable within an allelic series)"
CCCAGGCC,binding signal,[9],"6.55 upbm affinity estimate (log intensity, higher = more binding, comparable within an allelic series)"
same,binding signal,[15],"6.47 upbm affinity estimate (log intensity, higher = more binding, comparable within an allelic series)"
same,binding signal,[16],"6.28 upbm affinity estimate (log intensity, higher = more binding, comparable within an allelic series)"
CTCGACCA,binding signal,[9],"6.22 upbm affinity estimate (log intensity, higher = more binding, comparable within an allelic series)"
same,binding signal,[15],"6.21 upbm affinity estimate (log intensity, higher = more binding, comparable within an allelic series)"
same,binding signal,[16],"6.22 upbm affinity estimate (log intensity, higher = more binding, comparable within an allelic series)"
CCTAGCCG,binding signal,[9],"6.49 upbm affinity estimate (log intensity, higher = more binding, comparable within an allelic series)"
same,binding signal,[15],"6.54 upbm affinity estimate (log intensity, higher = more binding, comparable within an allelic series)"
same,binding signal,[16],"6.41 upbm affinity estimate (log intensity, higher = more binding, comparable within an allelic series)"
GGGGGCAA,binding signal,[3],"9.18 upbm affinity estimate (log intensity, higher = more binding, comparable within an allelic series)"
same,binding signal,[7],"9.24 upbm affinity estimate (log intensity, higher = more binding, comparable within an allelic series)"
same,binding signal,[10],"9.19 upbm affinity estimate (log intensity, higher = more binding, comparable within an allelic series)"
same,binding signal,[4],"9.1 upbm affinity estimate (log intensity, higher = more binding, comparable within an allelic series)"
same,binding signal,[5],"9.17 upbm affinity estimate (log intensity, higher = more binding, comparable within an allelic series)"
CGCTCCGC,binding signal,[14],"9.09 upbm affinity estimate (log intensity, higher = more binding, comparable within an allelic series)"
CCCAGCCG,binding signal,[17],"9.73 upbm affinity estimate (log intensity, higher = more binding, comparable within an allelic series)"
same,binding signal,[1],"8.28 upbm affinity estimate (log intensity, higher = more binding, comparable within an allelic series)"
same,binding signal,[18],"9.56 upbm affinity estimate (log intensity, higher = more binding, comparable within an allelic series)"
same,binding signal,[19],"9.64 upbm affinity estimate (log intensity, higher = more binding, comparable within an allelic series)"
same,binding signal,[2],"8.32 upbm affinity estimate (log intensity, higher = more binding, comparable within an allelic series)"
same,binding signal,[20],"9.72 upbm affinity estimate (log intensity, higher = more binding, comparable within an allelic series)"
CGGCTTCC,binding signal,[17],"9.74 upbm affinity estimate (log intensity, higher = more binding, comparable within an allelic series)"
same,binding signal,[18],"9.5 upbm affinity estimate (log intensity, higher = more binding, comparable within an allelic series)"
same,binding signal,[19],"9.53 upbm affinity estimate (log intensity, higher = more binding, comparable within an allelic series)"
same,binding signal,[20],"9.63 upbm affinity estimate (log intensity, higher = more binding, comparable within an allelic series)"
CTCCGCCC,binding signal,[3],"9.45 upbm affinity estimate (log intensity, higher = more binding, comparable within an allelic series)"
same,binding signal,[7],"9.46 upbm affinity estimate (log intensity, higher = more binding, comparable within an allelic series)"
same,binding signal,[10],"9.44 upbm affinity estimate (log intensity, higher = more binding, comparable within an allelic series)"
same,binding signal,[4],"9.22 upbm affinity estimate (log intensity, higher = more binding, comparable within an allelic series)"
same,binding signal,[5],"9.35 upbm affinity estimate (log intensity, higher = more binding, comparable within an allelic series)"
